# Assay results as given in PubChem BioAssay (EPA / NIEHS).
# Results filed as inconclusive are left out. Activity calls are given as the source filed them. How the source made its calls: active means hit-call score of the fitted dose curve at least 0.9, where 1 is the maximum; inconclusive means response in the unintended direction; inactive means score below 0.9.
# Columns and labels:
# [1] = target: human Thromboxane A2 Receptor (TXA2), TBXA2R (gene 6915) (UniProt P21731); experiment: NVS_GPCR_hTXA2: NovaScreen (NVS) G Protein-Coupled Receptor Assay for human Thromboxane A2 Receptor (TXA2) (AID 2283282);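 further: actives reduce bound radioligand signal relative to DMSO baseline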
# Sequence of human Thromboxane A2 Receptor (TXA2), TBXA2R (gene 6915) (P21731 whole entry, looked up): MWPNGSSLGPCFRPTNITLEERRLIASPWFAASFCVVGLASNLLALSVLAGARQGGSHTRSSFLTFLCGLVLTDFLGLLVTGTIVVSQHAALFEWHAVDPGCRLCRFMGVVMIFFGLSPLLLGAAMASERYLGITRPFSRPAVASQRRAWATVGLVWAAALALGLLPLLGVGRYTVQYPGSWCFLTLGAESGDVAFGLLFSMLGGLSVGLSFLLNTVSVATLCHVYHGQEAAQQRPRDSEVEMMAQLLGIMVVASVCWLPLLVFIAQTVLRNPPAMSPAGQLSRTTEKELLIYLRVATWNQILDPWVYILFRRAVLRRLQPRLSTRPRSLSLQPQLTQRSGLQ
# Method in brief: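 Biochem binding, human platelets, cell-free; competitive radioligand displacement; 1 h; filter radiodetection. 25 uM duplicate primary, conc. series secondary; DMSO neg. ctrl.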
# [2] = target: human Muscarinic, M4 Receptor, CHRM4 (gene 1132) (UniProt P08173); experiment: NVS_GPCR_hM4: NovaScreen (NVS) G Protein-Coupled Receptor Assay for human Muscarinic, M4 Receptor (AID 2283274)
# Sequence of human Muscarinic, M4 Receptor, CHRM4 (gene 1132) (P08173 whole entry, looked up): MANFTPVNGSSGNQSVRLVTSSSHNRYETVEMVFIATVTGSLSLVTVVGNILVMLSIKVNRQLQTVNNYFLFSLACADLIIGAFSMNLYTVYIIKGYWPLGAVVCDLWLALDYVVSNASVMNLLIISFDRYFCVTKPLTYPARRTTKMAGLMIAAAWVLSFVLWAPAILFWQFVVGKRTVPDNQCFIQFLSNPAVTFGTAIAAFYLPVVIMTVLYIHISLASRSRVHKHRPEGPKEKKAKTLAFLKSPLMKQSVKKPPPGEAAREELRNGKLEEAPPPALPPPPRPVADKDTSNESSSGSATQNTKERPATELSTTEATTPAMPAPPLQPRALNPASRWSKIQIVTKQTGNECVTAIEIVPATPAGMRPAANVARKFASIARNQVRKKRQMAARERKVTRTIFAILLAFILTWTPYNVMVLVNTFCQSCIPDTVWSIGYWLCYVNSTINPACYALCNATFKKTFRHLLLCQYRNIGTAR
# Method in brief: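 Filter-based scintillation counting of radioligand bound to CHO-expressed human M4 preparations after 1 h; loss of signal fitted versus DMSO. Initial duplicate testing at 25 uM, concentration-response follow-up for actives.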
# [3] = target: Muscarinic acetylcholine receptor M5 (Homo sapiens) (UniProt P08912); experiment: NVS_GPCR_hM5: NovaScreen (NVS) G Protein-Coupled Receptor Assay for human Muscarinic, M5 Receptor (AID 2283275)
# Sequence of Muscarinic acetylcholine receptor M5 (Homo sapiens) (P08912 whole entry, looked up): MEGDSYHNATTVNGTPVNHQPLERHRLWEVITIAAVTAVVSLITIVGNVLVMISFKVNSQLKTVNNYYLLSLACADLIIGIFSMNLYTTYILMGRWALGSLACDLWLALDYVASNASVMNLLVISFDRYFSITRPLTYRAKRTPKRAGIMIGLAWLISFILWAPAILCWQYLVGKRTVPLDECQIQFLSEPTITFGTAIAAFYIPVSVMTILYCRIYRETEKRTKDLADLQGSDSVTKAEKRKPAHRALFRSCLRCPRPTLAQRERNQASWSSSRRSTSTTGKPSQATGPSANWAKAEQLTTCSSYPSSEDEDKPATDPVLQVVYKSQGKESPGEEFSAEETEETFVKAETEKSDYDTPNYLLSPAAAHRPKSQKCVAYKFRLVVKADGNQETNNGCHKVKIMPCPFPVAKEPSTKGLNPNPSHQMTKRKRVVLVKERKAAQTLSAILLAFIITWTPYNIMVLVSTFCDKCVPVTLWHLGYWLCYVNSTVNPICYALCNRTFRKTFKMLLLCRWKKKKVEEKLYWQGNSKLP
# Method in brief: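 Chemicals passing a primary duplicate screen at 25 uM were run as singleton concentration series, maximum 50 uM. Displacement of a specific radioligand from CHO-extracted receptor was read by filter scintillation after 1 h, relative to DMSO.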
# [4] = target: human Neuropeptide Receptor Y1 (NPY1), NPY1R (gene 4886) (UniProt P25929); experiment: NVS_GPCR_hNPY1: NovaScreen (NVS) G Protein-Coupled Receptor Assay for human Neuropeptide Receptor Y1 (NPY1) (AID 2283276)
# Sequence of human Neuropeptide Receptor Y1 (NPY1), NPY1R (gene 4886) (P25929 whole entry, looked up): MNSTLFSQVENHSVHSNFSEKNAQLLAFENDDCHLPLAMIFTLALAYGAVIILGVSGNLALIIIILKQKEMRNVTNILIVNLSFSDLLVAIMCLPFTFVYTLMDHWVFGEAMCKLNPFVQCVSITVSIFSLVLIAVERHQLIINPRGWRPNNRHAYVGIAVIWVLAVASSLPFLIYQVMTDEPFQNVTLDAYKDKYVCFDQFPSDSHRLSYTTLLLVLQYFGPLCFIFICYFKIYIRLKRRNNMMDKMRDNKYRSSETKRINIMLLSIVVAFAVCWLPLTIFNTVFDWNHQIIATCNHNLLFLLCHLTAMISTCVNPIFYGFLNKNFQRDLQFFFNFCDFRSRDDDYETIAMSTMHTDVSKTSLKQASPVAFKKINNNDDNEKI
# Method in brief: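 Displacement of specific radioligand from NPY1 receptor of SK-N-MC origin, read by filtration and scintillation after 1 h. Compounds first tested at 25 uM in duplicate, then actives in concentration series; signal loss relative to DMSO.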
# [5] = target: Neuropeptide Y receptor type 2 (Homo sapiens) (UniProt P49146); experiment: NVS_GPCR_hNPY2: NovaScreen (NVS) G Protein-Coupled Receptor Assay for human Neuropeptide Receptor Y2 (NPY2) (AID 2283277)
# Sequence of Neuropeptide Y receptor type 2 (Homo sapiens) (P49146 whole entry, looked up): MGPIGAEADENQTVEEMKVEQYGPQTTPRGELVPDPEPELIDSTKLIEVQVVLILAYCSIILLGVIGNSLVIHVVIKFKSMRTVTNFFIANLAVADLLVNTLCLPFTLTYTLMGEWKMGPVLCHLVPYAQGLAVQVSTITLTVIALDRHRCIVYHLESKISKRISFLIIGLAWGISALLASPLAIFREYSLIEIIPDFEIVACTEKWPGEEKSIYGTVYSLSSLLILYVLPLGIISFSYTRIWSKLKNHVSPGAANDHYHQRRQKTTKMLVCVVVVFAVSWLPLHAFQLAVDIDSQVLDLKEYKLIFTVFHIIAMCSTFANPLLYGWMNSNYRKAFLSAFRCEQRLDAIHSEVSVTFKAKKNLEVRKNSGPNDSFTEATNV
# Method in brief: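 Chemicals were first tested in duplicate at 25 uM, then actives in singleton concentration series to 50 uM. Tracer binding to SK-N-MC-derived protein measured cell-free after 1 h via filter scintillation; signal loss relative to DMSO.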
# [6] = target: human Neurokinin, NK2 Receptor, TACR2 (gene 6865) (UniProt P21452); experiment: NVS_GPCR_hNK2: NovaScreen (NVS) G Protein-Coupled Receptor Assay for human Neurokinin, NK2 Receptor (AID 2283278);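 further: actives reduce bound radioligand signal relative to DMSO baseline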
# Sequence of human Neurokinin, NK2 Receptor, TACR2 (gene 6865) (P21452 whole entry, looked up): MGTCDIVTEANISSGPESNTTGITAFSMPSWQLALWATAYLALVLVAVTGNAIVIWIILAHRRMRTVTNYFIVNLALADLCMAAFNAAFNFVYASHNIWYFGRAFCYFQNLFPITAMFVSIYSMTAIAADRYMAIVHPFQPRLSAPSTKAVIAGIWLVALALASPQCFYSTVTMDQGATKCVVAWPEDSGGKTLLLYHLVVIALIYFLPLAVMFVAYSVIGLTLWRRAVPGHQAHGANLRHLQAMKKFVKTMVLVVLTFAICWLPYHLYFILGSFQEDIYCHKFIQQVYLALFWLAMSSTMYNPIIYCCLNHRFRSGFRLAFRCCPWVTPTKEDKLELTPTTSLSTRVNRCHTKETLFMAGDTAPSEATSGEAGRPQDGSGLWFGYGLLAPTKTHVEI
# Method in brief: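 Cell-free radioligand binding using receptor protein extracted from CHO cells; readings taken 4 hours after chemical dosing by filter-based scintillation counting. Primary screen ran single concentration (25 uM) in duplicate; actives followed up in concentration series, loss-of-signal versus DMSO baseline.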
# [7] = target: human Opioid Receptor Delta 1 (Opiate D1), OPRD1 (gene 4985) (UniProt P41143); experiment: NVS_GPCR_hOpiate_D1: NovaScreen (NVS) G Protein-Coupled Receptor Assay for human Opioid Receptor Delta 1 (Opiate D1) (AID 2283280)
# Sequence of human Opioid Receptor Delta 1 (Opiate D1), OPRD1 (gene 4985) (P41143 whole entry, looked up): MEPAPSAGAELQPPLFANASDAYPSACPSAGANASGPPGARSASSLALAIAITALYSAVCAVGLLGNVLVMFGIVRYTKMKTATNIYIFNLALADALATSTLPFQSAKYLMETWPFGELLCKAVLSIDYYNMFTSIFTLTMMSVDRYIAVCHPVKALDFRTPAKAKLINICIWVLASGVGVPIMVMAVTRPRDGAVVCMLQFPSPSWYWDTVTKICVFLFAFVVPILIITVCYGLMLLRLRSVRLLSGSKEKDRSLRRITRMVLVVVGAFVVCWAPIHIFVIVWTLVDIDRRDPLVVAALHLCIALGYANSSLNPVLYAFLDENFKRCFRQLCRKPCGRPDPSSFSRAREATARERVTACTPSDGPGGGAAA
# Method in brief: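 Membrane preparations from CHO cells bearing the human receptor were incubated 1 h with test chemical, and bound radioligand was counted after filtration. Actives from 25 uM duplicate screening were retested in concentration-response.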
# [8] = target: human Orphanin, Opioid Related Nociceptin Receptor 1 (ORL1), OPRL1 (gene 4987) (UniProt P41146); experiment: NVS_GPCR_hORL1: NovaScreen (NVS) G Protein-Coupled Receptor Assay for human Orphanin, Opioid Related Nociceptin Receptor 1 (ORL1) (AID 2283283)
# Sequence of human Orphanin, Opioid Related Nociceptin Receptor 1 (ORL1), OPRL1 (gene 4987) (P41146 whole entry, looked up): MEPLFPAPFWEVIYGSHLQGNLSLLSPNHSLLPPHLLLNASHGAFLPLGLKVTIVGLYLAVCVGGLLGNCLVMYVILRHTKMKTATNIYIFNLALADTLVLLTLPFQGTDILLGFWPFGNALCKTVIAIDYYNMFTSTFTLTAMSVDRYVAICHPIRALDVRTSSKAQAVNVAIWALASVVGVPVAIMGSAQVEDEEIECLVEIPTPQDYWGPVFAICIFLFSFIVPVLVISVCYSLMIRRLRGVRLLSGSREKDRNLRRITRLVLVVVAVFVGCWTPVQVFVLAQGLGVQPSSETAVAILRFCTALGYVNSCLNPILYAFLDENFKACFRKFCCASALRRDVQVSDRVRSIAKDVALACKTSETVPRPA
# Method in brief: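 Cell-free binding using HEK293-derived receptor protein: radioligand displacement measured by filter scintillation 1 hour after dosing. Primary testing at 25 uM in duplicate, followed by singleton concentration series up to 50 uM; DMSO served as negative control.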
# [9] = target: human Neurotensin Receptor (NTS), NTSR1 (gene 4923) (UniProt P30989); experiment: NVS_GPCR_hNTS: NovaScreen (NVS) G Protein-Coupled Receptor Assay for human Neurotensin Receptor (NTS) (AID 2283279)
# Sequence of human Neurotensin Receptor (NTS), NTSR1 (gene 4923) (P30989 whole entry, looked up): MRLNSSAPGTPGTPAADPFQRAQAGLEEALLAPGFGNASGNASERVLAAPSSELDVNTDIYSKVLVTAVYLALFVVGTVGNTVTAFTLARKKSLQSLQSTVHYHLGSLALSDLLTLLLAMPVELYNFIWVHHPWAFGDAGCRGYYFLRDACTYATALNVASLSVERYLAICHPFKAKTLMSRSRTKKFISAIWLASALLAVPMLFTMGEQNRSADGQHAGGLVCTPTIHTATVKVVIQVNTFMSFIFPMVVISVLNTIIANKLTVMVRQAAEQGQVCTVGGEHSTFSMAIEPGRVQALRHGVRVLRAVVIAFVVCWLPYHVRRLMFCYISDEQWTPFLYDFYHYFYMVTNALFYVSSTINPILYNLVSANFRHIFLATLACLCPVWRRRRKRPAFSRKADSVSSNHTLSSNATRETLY
# Protocol: NVS_GPCR_hNTS is a biochemical, single-readout assay that uses extracted gene-proteins from CHO in a cell-free assay. Measurements were taken 1 hour after chemical dosing in a 96-well plate.NVS_GPCR_hNTS is one of one assay component(s) measured or calculated from the NVS_GPCR_hNTS assay. It is designed to make measurements of radioligand binding, a form of binding reporter, as detected with scintillation counting signals by Filter-based radiodetection technology.Data from the assay component NVS_GPCR_hNTS was analyzed into 1 assay endpoint. This assay endpoint, NVS_GPCR_hNTS, was analyzed in the positive analysis fitting direction relative to DMSO as the negative control and baseline of activity. […] Furthermore, this assay endpoint can be referred to as a primary readout, because the performed assay has only produced 1 assay endpoint. […]
# Binding assays used specific radioligands (tritiated, iodinated) with non-radioactive competitive displacement ligands in agonist or antagonist protocols (as indicated) and various reference compounds and inhibitors to titrate specific binding to receptors and transporters. Most enzyme assays (CYPs, kinases, phosphatases, proteases, HDACs) used recombinant protein and specific substrates (fluorescence mostly, some colorimetric and radioactive) and inhibitors, followed by a biochemical separation of substrate and product. […]
# [10] = target: human Purinergic Receptor P2Y, P2RY1 (gene 5028) (UniProt P47900); experiment: NVS_GPCR_hPY2: NovaScreen (NVS) G Protein-Coupled Receptor Assay for human Purinergic Receptor P2Y (AID 2283281)
# Sequence of human Purinergic Receptor P2Y, P2RY1 (gene 5028) (P47900 whole entry, looked up): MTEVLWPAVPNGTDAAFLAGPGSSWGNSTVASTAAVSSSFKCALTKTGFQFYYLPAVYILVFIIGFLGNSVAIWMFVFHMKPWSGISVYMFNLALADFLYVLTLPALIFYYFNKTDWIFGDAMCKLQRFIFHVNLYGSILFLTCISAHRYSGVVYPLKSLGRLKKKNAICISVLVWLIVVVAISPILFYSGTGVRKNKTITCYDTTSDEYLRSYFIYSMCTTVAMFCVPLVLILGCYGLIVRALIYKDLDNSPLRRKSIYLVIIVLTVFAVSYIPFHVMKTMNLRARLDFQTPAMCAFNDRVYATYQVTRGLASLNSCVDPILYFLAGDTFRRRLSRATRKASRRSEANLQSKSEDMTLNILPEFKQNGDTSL
# Protocol: NVS_GPCR_hPY2 is a biochemical, single-readout assay that uses extracted gene-proteins from U937 in a cell-free assay. Measurements were taken 1 hour after chemical dosing in a 48-well plate.NVS_GPCR_hPY2 is one of one assay component(s) measured or calculated from the NVS_GPCR_hPY2 assay. It is designed to make measurements of radioligand binding, a form of binding reporter, as detected with scintillation counting signals by Filter-based radiodetection technology.Data from the assay component NVS_GPCR_hPY2 was analyzed into 1 assay endpoint. This assay endpoint, NVS_GPCR_hPY2, was analyzed in the positive analysis fitting direction relative to DMSO as the negative control and baseline of activity. Using a type of binding reporter, loss-of-signal activity can be used to understand changes in the binding as they relate to the gene P2RY1. Furthermore, this assay endpoint can be referred to as a primary readout, because the performed assay has only produced 1 assay endpoint. To generalize the intended target to other relatable targets, this assay endpoint is annotated to the gpcr intended target family, where the subfamily is rhodopsin-like receptor.
# Binding assays used specific radioligands (tritiated, iodinated) with non-radioactive competitive displacement ligands in agonist or antagonist protocols (as indicated) and various reference compounds and inhibitors to titrate specific binding to receptors and transporters. Most enzyme assays (CYPs, kinases, phosphatases, proteases, HDACs) used recombinant protein and specific substrates (fluorescence mostly, some colorimetric and radioactive) and inhibitors, followed by a biochemical separation of substrate and product. All assays for the biochemical HTS were initially run in duplicate at a single concentration (10 uM for CYP450 assays and 25 uM for all others). Assay-chemical combinations meeting a pre-defined threshold (e.g., 30% inhibition and other criteria defined below) were then run in singleton concentration-response format with maximum concentration of 20 uM for CYPs and 50 uM for all others. […]
structure (smiles),measurement,setting,value
N#CCc1ccc(Cl)cc1,outcome,[1],inactive
C=C(C)C(=O)[O][Sn]([CH2]CCC)([CH2]CCC)[CH2]CCC,AC50,[2],19.1 µM (active)
same,AC50,[3],1.23 µM (active)
same,AC50,[4],1.14 µM (active)
same,AC50,[5],14.8 µM (active)
same,AC50,[6],0.977 µM (active)
same,AC50,[7],0.761 µM (active)
same,AC50,[1],5.96 µM (active)
same,AC50,[8],1.39 µM (active)
COP(=S)(OC)Oc1cc(Cl)c(Cl)cc1Cl,outcome,[6],inactive
Oc1cccc2cccnc12,outcome,[4],inactive
same,AC50,[6],4.96 µM (active)
same,outcome,[9],inactive
CCSC(C)CC1CC(=O)C(C(CC)=NOC/C=C/Cl)=C(O)C1 (stereo not drawn),AC50,[1],3.42 µM (active)
CCNc1nc(NC(C)(C)C)nc(SC)n1,outcome,[1],inactive
COP(=S)(OC)Oc1ccc(Sc2ccc(OP(=S)(OC)OC)cc2)cc1,outcome,[6],inactive
same,outcome,[10],inactive
same,AC50,[1],25 µM (active)
COP(=S)(OC)Oc1ccc(S(=O)(=O)N(C)C)cc1,outcome,[6],inactive
CC12CC1(C)C(=O)N(c1cc(Cl)cc(Cl)c1)C2=O (stereo not drawn),outcome,[6],inactive
Nc1cccc2ccccc12,AC50,[6],4.28 µM (active)
CC(C)(C)c1cc(O)ccc1O,AC50,[6],16.3 µM (active)
Clc1ccc(C2(Cn3cncn3)CC(Br)CO2)c(Cl)c1 (stereo not drawn),outcome,[8],inactive
CC(=O)[O][Hg][c]1ccccc1,AC50,[2],0.77 µM (active)
same,AC50,[3],0.591 µM (active)
same,AC50,[4],0.51 µM (active)
same,AC50,[5],8.48 µM (active)
same,AC50,[6],0.52 µM (active)
same,AC50,[7],0.848 µM (active)
same,AC50,[10],5.96 µM (active)
same,AC50,[1],5.62 µM (active)
same,AC50,[8],0.473 µM (active)
COc1ccc(OC)c(C=O)c1,outcome,[1],inactive
O=C(O)C(F)(F)C(F)(F)C(F)(F)C(F)(F)C(F)(F)C(F)(F)C(F)(F)C(F)(F)C(F)(F)C(F)(F)F,AC50,[7],10.7 µM (active)
same,outcome,[1],inactive
O=C(Nc1ccc2[nH]ccc2c1)c1cc2cc(F)ccc2n1Cc1cccc(F)c1,outcome,[3],inactive
CCCCCCCCC(=O)NCc1ccc(O)c(OC)c1,outcome,[1],inactive
CCC(=O)C(CC(C)N(C)C)(c1ccccc1)c1ccccc1 (stereo not drawn),AC50,[2],8.3 µM (active)
same,AC50,[3],4.57 µM (active)
CC(C)(C)CC(C)(C)c1ccc(O)cc1,AC50,[6],25 µM (active)
same,AC50,[7],8.28 µM (active)
same,outcome,[10],inactive
same,AC50,[1],43.7 µM (active)
CCN1CCC2(CC1)COc1cc3c(cc12)N(C(=O)c1ccc(-c2ccc(-c4nnc(C)o4)cc2C)cc1)CC3,AC50,[2],1.9 µM (active)
same,AC50,[3],2.03 µM (active)
C(=NC1CCCCC1)=NC1CCCCC1,AC50,[1],2.87 µM (active)
Nc1ncc([N+](=O)[O-])s1,outcome,[6],inactive
O=C1C2(Cl)C3(Cl)C4(Cl)C(Cl)(Cl)C5(Cl)C3(Cl)C1(Cl)C5(Cl)C24Cl (stereo not drawn),outcome,[2],inactive
